Our source for the composite z-score values is PubChem BioAssay.

The assay has as its system Wnt5a (protein binding on small-molecule microarray). Description: small molecules binding Wnt5a protein – biophysical, small-molecule microarray, 635/667 nm fluorescence, primary screen (AID 1142).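 Also: fluorescence read at 667 nm with signal to noise per printed feature.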 Particulars: 635 nm fluorescence, higher = more signal.
Turning to `C=C(C)C1C(=C)CN([C@H](CO)c2ccccc2)C1=O` (stereo partly specified), the composite z-score is -0.231.

In turn, `COc1ccc(C(O)C2C=CC3C(=O)N(c4ccccc4)C(=O)C3N2Nc2ccccc2F)cc1OCc1ccccc1` (stereo unspecified) yielded a composite z-score of 0.353.

`COCCCNC(=O)[C@@]1(Cc2ccccc2)N=C(c2ccc(OCCCO)cc2)O[C@H]1c1ccccc1` registered a composite z-score of 1.3.

`CC(C)C(CO)N1C(=O)[C@@H]2[C@H]3C(=O)OCC=C[C@H]3OC23C=CCN(C(C)C)C(=O)[C@@H]13` (stereo partly specified) came in with a composite z-score of -0.3.

Turning to `[N-]=[N+]=Nc1ccccc1[C@H]1OC(c2ccc(OCCCO)cc2)=N[C@@]1(Cc1ccccc1)C(=O)O`, the composite z-score is 0.0316.

Molecule `Cc1ccc(S[C@]2(C(=O)NC(C)C)CC(=O)N(Cc3ccccc3Cl)[C@@H]2c2ccc(CO)cc2I)cc1` came in with a composite z-score of -0.615.

Regarding `CN(C)CCCCCCNC(=O)[C@@H]1C[C@@H]2C(=O)N[C@@H](CCCCN)C(=O)N2[C@@H]1c1cccc(OCCO)c1`, the composite z-score turned out to be 1.97.

`CC(C)(C)OC(=O)CC[C@]12N=C(c3ccc(OCCCO)cc3)O[C@H]1c1ccccc1N(CCS(=O)(=O)c1ccccc1)C2=O`: the composite z-score stood at 0.628.

Consider `COCCn1c(C(=O)N2CCCC2)cc2c1C[C@H]1CN(C(=O)c3ccccc3)[C@@](Cc3ccc(F)cc3)(C(=O)OC)[C@@H]21`, for which the composite z-score came out at 0.45.

In turn, `CC1CC/C=C\[C@H]2OC34C=CCN(C(C)(C)C)C(=O)[C@H]3N(CCCCCCO)C(=O)[C@@H]4C2C(=O)O1` (stereo partly specified) displayed a composite z-score of -0.293.

Regarding `COCCOC(=O)N1C(=O)[C@@]2(c3cc(C#Cc4ccc(OC)cc4)ccc31)[C@H](C(N)=O)[C@H]1C(=O)O[C@H](c3ccccc3)[C@H](c3ccccc3)N1[C@@H]2c1ccccc1OCCO`, the composite z-score was found to be 0.753.

Molecule `O=C1OCCC/C=C\[C@H]2OC34C=CCN(c5ccc6ccccc6c5)C(=O)[C@H]3N(CCCCCCO)C(=O)[C@@H]4C12` (stereo partly specified) came in with a composite z-score of -0.694.

On to `COc1ccc([C@H]2C[C@H]3C(Br)=C[C@@H]2C(=O)[C@]32CO2)cc1`, for which the composite z-score was -0.0556.

In turn, `COCCOC(=O)N1C(=O)[C@@]2(c3cc(C#CCCO)ccc31)[C@H](c1ccc(OCCO)cc1)N1[C@H](c3ccccc3)[C@H](c3ccccc3)OC(=O)[C@H]1[C@@H]2C(=O)N1CCN(c2ncccn2)CC1` returned a composite z-score of -0.0738.

With `Cc1ccc(C(C)CC(O)C2C=CC3C(=O)N(C)C(=O)C3N2NC(=O)OC(C)(C)C)o1` (stereo unspecified), the composite z-score is 0.376.

As for `C=CC[C@@]1(C(=O)N(C)C)N=C(c2ccc(OCCCO)cc2)O[C@@H]1c1ccccc1N=[N+]=[N-]`, the composite z-score was 0.554.

`COCCOC(=O)N1C(=O)[C@@]2(c3cc(C#CCCO)ccc31)[C@H](C(=O)Nc1nc3ccccc3s1)[C@H]1C(=O)O[C@H](c3ccccc3)[C@H](c3ccccc3)N1[C@@H]2c1ccc(OCCO)cc1` returned a composite z-score of 0.281.

Turning to `O=C(c1ccccc1)N1Cc2ccccc2[C@@H]2OC(c3ccc(OCCCO)cc3)=N[C@]2(Cc2ccccc2)C1=O`, the composite z-score amounted to 0.624.

As to `NCCCCCNC(=O)[C@@H]1C[C@@H]2C(=O)N[C@@H](Cc3ccccc3)C(=O)N2[C@@H]1c1cccc(OCCO)c1`, the composite z-score was 0.0984.

Molecule `COc1ccc([C@H]2OC[C@@H]3CC4(CC=CC4)C(=O)N32)cc1` had a composite z-score of 0.0071.

In the case of `CN1C(=O)C2C=CC(C(O)Cc3ccccc3)N(Nc3ccccc3)C2C1=O` (stereo unspecified), the composite z-score is -0.0943.

The molecule `[N-]=[N+]=NCc1ccccc1[C@@H]1OC(c2ccc(OCCCO)cc2)=N[C@]1(Cc1ccccc1N=[N+]=[N-])C(=O)N1CCOCC1` showed a composite z-score of 1.11.

Molecule `COc1ccc(CCNC(=O)[C@@]2(Sc3ccc(C)cc3)CC(=O)N(C3CCCCC3)[C@@H]2c2ccc(CO)cc2I)cc1` returned a composite z-score of 0.843.

In the case of `[N-]=[N+]=NCc1ccccc1[C@@H]1OC(c2ccc(OCCCO)cc2)=N[C@]1(CCS(=O)(=O)c1ccccc1)C(=O)NCc1ccccc1`, the composite z-score turned out to be 0.88.

Molecule `O=C1OCC=C[C@H]2OC34C=CCN(CCN5CCOCC5)C(=O)[C@H]3N(CCCO)C(=O)[C@@H]4[C@@H]12` (stereo partly specified) had a composite z-score of -0.418.

Take `CCc1oc(CC[C@@H](CO)NC(=O)NCCn2cc(C3(O)CCCCC3)nn2)c(C(=O)OC)c1C(=O)OC`: the composite z-score stood at 0.209.

Take `COC(=O)[C@@]1(Cc2ccc(F)cc2)[C@H]2c3cc(C(=O)N(C)C)n(Cc4nc5ccccc5[nH]4)c3C[C@H]2CN1C(=O)c1ccccc1`: the composite z-score is 0.507.

Molecule `COc1ccc(CCN2C(=O)[C@@]3(c4ccc([N+](=O)[O-])cc4)CC(=O)N(C4CCCCC4)[C@@H]3c3ccc(CO)cc32)cc1` yielded a composite z-score of -0.0463.

Molecule `O=C(O)[C@@]1(CCS(=O)(=O)c2ccccc2)COC(c2ccc(OCCCO)cc2)=N1` came in with a composite z-score of -0.142.

`CC(C)C[C@@H]1NC(=O)[C@H]2C[C@@H](C(=O)NCCCCCCN)[C@@H](c3ccc(O)cc3)N2C1=O`: the composite z-score stood at 0.0135.

Regarding `CCCC[C@H]1OB(O)C[C@H]2C1=C(COc1ccccc1)C[C@H]1C(=O)N(C)C(=O)[C@H]12`, the composite z-score is 0.195.

Molecule `O=C1O[C@H](c2ccccc2)[C@H](c2ccccc2)N2[C@H]1[C@@H](C(=O)N1CCN(c3ncccn3)CC1)[C@]1(C(=O)Nc3ccc(C#CC4=CCCCC4)cc31)[C@H]2c1ccc(O)cc1` displayed a composite z-score of -0.019.

`C#CCN(CC=C(C)C)[C@H](CO)c1ccccc1` showed a composite z-score of -0.0366.

As to `Cc1ccc(S[C@]2(C(=O)NCCN3CCOCC3)CC(=O)N(Cc3ccccc3Cl)[C@@H]2c2ccc(CO)cc2)cc1`, the composite z-score was -0.0036.

`O=C1NC(=O)C2C1C=CC(C(O)Cc1ccccc1)N2Nc1ccc(Cl)cc1Cl` (stereo unspecified) registered a composite z-score of -0.209.

As for `C=CCOC(=O)[C@@H]1[C@H]2C(=O)O[C@H](c3ccccc3)[C@H](c3ccccc3)N2[C@H](c2ccc(OCCOC(=O)[C@@H]3C[C@@H]4C(=O)N5CCC[C@H]5C(=O)N4[C@@H]3c3ccc(O)cc3)cc2)[C@@]12C(=O)Nc1ccc(I)cc12`, the composite z-score came to 0.0017.
